# CF NFkB block – inhibitors of PAF-induced NF-kB signaling, primary screen, cell-based, GFP fluorescence, uHTS. 360,000 compounds, 0.86% hits. KKLEB NF-kB-GFP reporter, GFP fluorescence overnight. inhibition, % at 5 µM;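 active = at least 50% inhibition at 5 µM, scaled per plate between neutral and stimulator controls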;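 also: PAF is a Pseudomonas aeruginosa culture filtrate used as stimulus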
# LGR2 antag – inhibitors of bursicon-induced LGR2 CRE-luciferase signal, primary screen, cell-based, HEK293, CRE-luciferase reporter, bursicon stimulation. Drosophila bursicon receptor LGR2 (rickets). bursicon-stimulated, 4 h. inhibition, % at 9.99 µM. 380,000 compounds, 0.35% hits;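 active = drop in luminescence signal, shown as inhibition above about 50% in the replicate tests, limit read from the data, passing the limit was not always enough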;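 also: agonist challenge used bursicon conditioned medium at about half maximal strength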
# iPSC survival up – enhancers of single-cell hiPSC survival, primary screen, ATPlite luminescence; 100% = ROCK inhibitor wells, 0% = DMSO; survival enhancement, % at 20 µM; 360,000 compounds, 0.044% hits; in the data active = survival enhancement above about 18%;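 also: cells exposed to compounds for 16 hours before the ATP read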
# TWEAK Fn14 block – inhibitors of TWEAK-Fn14 signaling, primary screen, luciferase reporter cells, uHTS | 360,000 compounds, 2% hits | TWEAK-stimulated Fn14 reporter cells, luciferase luminescence, 8 h | inhibition, % at 10 µM | AID 1159606, 2016; in the data active = inhibition above about 50%
# HIF-2a block – HIF-2a reporter inhibitors, primary screen, luminescence, 786-0 RCC cells; inhibition, % at 18.8 µM; 360,000 compounds, 0.72% hits; AID 624352, 2012; 786-0 RCC cells HIF-2a reporter, luciferase luminescence, overnight;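 active = inhibition of the luminescence signal of 40% or more relative to plate controls, in a single-dose primary screen at 18.75 µM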
# KKLEB tox – cytotoxicity in KKLEB CF airway cells, primary screen, cytotoxicity control for CF NF-kB inhibitor project, cell-based, uHTS, fluorescence assay plates; KKLEB CF airway cells viability, ATPlite luminescence, overnight; active compounds read low; cells stimulated with P. aeruginosa culture filtrate; activity change (cytotoxicity), % at 5 µM; 360,000 compounds, 0.36% hits;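 active = corrected activity change at or below -50% at 5 µM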
# A number is an active result; – = inactive; · = not tested or not shown. Shown are actives, neighbours in structure and some others; about 2.3% of the full set was active somewhere.
SMILES,CF NFkB block,LGR2 antag,iPSC survival up,TWEAK Fn14 block,HIF-2a block,KKLEB tox
CCOc1cc(/C=C2\COc3ccccc3C2=O)ccc1OCC(=O)N(C)C,–,–,–,79,–,–
COc1ccc(CCNc2c3ccccc3nc3ccccc23)cc1OC,–,–,–,–,50.9,–
C[C@H](CO)N1C[C@H](C)[C@H](CN(C)C)Oc2cc(C3=CCCCC3)ccc2S1(=O)=O,·,–,·,·,·,·
CCOC(=O)c1cnc(SC)nc1Oc1cccc(NS(=O)(=O)c2ccccc2)c1,–,·,–,55,–,–
O=C(O)c1ccc(N/N=C/C=C/c2ccccc2)cc1,–,–,–,63,–,–
COc1cc(C(C)=O)ccc1OCC(O)CN1CCN(c2ccccn2)CC1 (stereo not drawn),–,–,–,108,–,–
O=C(NC1=NC2CCCCC2N1)c1ccccc1 (stereo not drawn),–,–,–,76.3,–,–
CC(C)(C)c1ccc(O)c(N=Cc2cc(Br)ccc2O)c1,–,–,–,87.6,51.9,–
C[C@@H]1CN([C@H](C)CO)C(=O)c2cc(NC(=O)Nc3cccc4ccccc34)ccc2O[C@H]1CN(C)Cc1ccncc1,·,–,·,·,·,·
C[C@@H]1CN([C@H](C)CO)C(=O)Cc2cc(NC(=O)C3CC3)ccc2O[C@H]1CN(C)C(=O)Nc1cccc2ccccc12,·,–,·,·,·,·
C[C@@H]1CN([C@@H](C)CO)C(=O)c2cc(C#CC3(O)CCCC3)cnc2O[C@@H]1CN(C)C,·,–,·,·,·,·
COCCn1c(C)cc(C(=O)COC(=O)c2ccc(Br)o2)c1C,–,–,–,55,–,–
Cc1ccc(NC(=O)C2COc3ccccc3O2)cc1 (stereo not drawn),–,–,–,51.2,–,–
COc1cc(OC)c(OC)cc1CNCCNC(=O)c1ccco1,–,–,–,96.0,–,–
CC(C)c1ccc(-c2noc(C3CCCN(C(=O)c4ccc(F)cc4F)C3)n2)cc1 (stereo not drawn),–,·,–,51.6,–,–
Cc1[nH]n(-c2ccccc2)c(=O)c1N=Nc1cccc(C(=O)O)c1,–,–,–,58,64,–
O=C(N=C1c2ccccc2CN1c1cccc(Cl)c1)c1cccnc1,–,–,–,–,–,–
Cc1nc2ccc(NC(=O)c3ccc(Cl)c(S(=O)(=O)N(C)c4ccccc4)c3)cc2s1,–,–,–,96,–,–
CCC(C)Nc1ccc(NC(C)CC)cc1 (stereo not drawn),59.9,·,–,68.6,–,–
CO[C@H]1CN(C)C(=O)c2ccc(NS(=O)(=O)c3ccc(Cl)cc3)cc2OC[C@@H](C)N(C)C[C@H]1C,·,–,·,·,·,·
C[C@H]1CN([C@@H](C)CO)C(=O)c2cc(-c3cncnc3)cnc2O[C@H]1CN(C)C(=O)c1cccc(F)c1,·,–,·,·,·,·
C[C@H]1CN([C@@H](C)CO)S(=O)(=O)c2ccc(-c3ccccc3)cc2O[C@H]1CN(C)Cc1ccccc1,·,–,·,·,·,·
CCC(=O)N1C[C@@H]2[C@H](c3ccccc31)[C@H](CO)N2Cc1ccccc1F,·,–,·,·,·,·
C[C@@H]1CCCCO[C@@H](CN(C)S(=O)(=O)c2cn(C)cn2)[C@H](C)CN([C@@H](C)CO)C(=O)c2cc(NS(=O)(=O)c3cccs3)ccc2O1,·,–,·,·,·,·
Cc1cc(=O)oc2c3c(cc(OCC(=O)N[C@@H](C)C(=O)O)c12)OC(C)(C)CC3,–,–,–,76.4,–,–
SMILES,CF NFkB block,LGR2 antag,iPSC survival up,TWEAK Fn14 block,HIF-2a block,KKLEB tox
COc1cccc(-n2c(SC)nnc2-c2c[nH]c3ccccc23)c1,–,–,–,–,–,–
O=C(CNC(=O)c1ccccc1)OC(C(=O)Nc1cc(C(F)(F)F)ccc1Cl)c1ccccc1 (stereo not drawn),–,–,18.6,–,–,–
C[C@@H]1CN([C@H](C)CO)C(=O)c2cc(-c3ccc(C(=O)N(C)C)cc3)cnc2O[C@@H]1CN(C)C(=O)c1ccncc1,·,–,·,·,·,·
COc1ccc2c3c(n(C)c2c1)[C@@H](CO)N(C(=O)c1cccnc1)CC31CCN(C)CC1,·,–,·,·,·,·
CCOC(=O)c1ccc(NS(C)(=O)=O)cc1,–,–,–,82,–,–
Cc1ccc(-c2nn3c(C)nnc3s2)cc1NC(=O)c1cccs1,–,·,–,–,–,–
